# Measured values as given in PubChem BioAssay (NCATS).
# A number with no mark means an inactive call. Calls follow the shape of the dose curve; as a rule, active = well fitted curve in the direction sought with a large enough effect; inconclusive = small, poorly fitted or top-dose-only effect, or another doubt; inactive = no such curve, though single readings can be large; an effect the other way counts as inactive or inconclusive. Results filed as inconclusive are left out.
# Target: ATP-dependent 6-phosphofructokinase (Trypanosoma brucei brucei) (UniProt O15648)
# Assay: qHTS Assay to Find Inhibitors of T. brucei phosphofructokinase: hit validation (AID 492961);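 also: luminescence reports ADP formed as PFK phosphorylates fructose-6-phosphate with ATP; % is scaled to controls: 0 for no effect and ±100 for the full control effect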
# Conditions: T. brucei PFK, ADP-Glo luminescence; series mostly up to 51.4 µM; activity change, negative = inhibition: at the top concentration
# Method in brief: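 Inhibition of parasite PFK is measured as reduced ADP formation, quantified via luciferase after ATP depletion. Assay used 0.1 mM ATP, 0.5 mM F6P, 1.25 nM enzyme, 45 min incubation.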
# Sequence of ATP-dependent 6-phosphofructokinase (Trypanosoma brucei brucei) (O15648 whole entry, looked up): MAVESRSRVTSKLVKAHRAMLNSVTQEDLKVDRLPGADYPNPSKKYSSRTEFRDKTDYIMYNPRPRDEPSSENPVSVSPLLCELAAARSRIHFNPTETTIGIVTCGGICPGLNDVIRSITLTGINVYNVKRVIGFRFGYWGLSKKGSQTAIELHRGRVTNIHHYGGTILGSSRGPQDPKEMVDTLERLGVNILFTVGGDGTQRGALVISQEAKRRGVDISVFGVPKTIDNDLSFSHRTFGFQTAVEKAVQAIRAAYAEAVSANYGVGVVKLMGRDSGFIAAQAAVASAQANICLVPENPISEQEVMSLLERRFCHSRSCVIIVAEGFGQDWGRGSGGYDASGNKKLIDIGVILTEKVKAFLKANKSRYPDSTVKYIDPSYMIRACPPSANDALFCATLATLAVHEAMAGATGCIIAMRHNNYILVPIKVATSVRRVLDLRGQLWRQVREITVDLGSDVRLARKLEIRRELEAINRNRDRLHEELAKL
row,SMILES,"activity change, negative = inhibition"
1,Cc1ccc(-c2nc3ccc(C)cn3c2CC(=O)N(C)C)cc1,-3.7%
2,CN(C)CCc1ccc(O)cc1,0%
3,C#CCOC(C(=O)OCCN(C)C)(c1ccccc1)c1ccccc1,4.65%
4,C[C@]12C/C(=C/O)C(=O)C[C@@H]1CC[C@@H]1[C@@H]2CC[C@@]2(C)[C@H]1CC[C@]2(C)O,-3.79%
5,CCN(CC)CCN1C(=O)CN=C(c2ccccc2F)c2cc(Cl)ccc21,7.22%
6,NP(N)(=O)NC(=O)c1ccc(F)cc1,1%
7,O=[N+]([O-])c1cc([As](=O)(O)O)ccc1O,11.6% [at 24.3 µM]
8,CC(C)NCC(O)c1ccccc1Cl (stereo unspecified),-1.08%
9,Oc1cc(Cl)ccc1Oc1ccc(Cl)cc1Cl,2.84%
10,CC(C)(C)NCC(O)c1cc(Cl)c(N)c(Cl)c1 (stereo unspecified),14.1%
11,CCC(C(N)=O)N1CCCC1=O (stereo unspecified),9.05%
12,O=P1(NCCCl)OCCCN1CCCl (stereo unspecified),6.77% [at 24.3 µM]
13,NCCc1cc(O)c(O)cc1O,-17.6%

# Tested on: not listed separately
# Assay: Inducers of the Endoplasmic Reticulum Stress Response (ERSR) in human glioma: Validation (AID 504836); also: 0% is about no effect
# Conditions: human glioma cells, ER stress response reporter; series mostly up to 38.3 µM; activation: at the top concentration
# Method in brief: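 Stably transfected U87-MG glioma cells carrying a GRP78-based luciferase sensor; 16 h compound incubation. Luminescence end-point read 10 min after Bright-Glo addition at room temperature.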
row,SMILES,activation [%]
1,O=c1c(O)c(-c2ccc(O)c(O)c2)oc2cc(O)cc(O)c12,7.54
2,COCCCC/C(=N\OCCN)c1ccc(C(F)(F)F)cc1,-0.72
3,CC(=O)CCCCn1c(=O)c2c(ncn2C)n(C)c1=O,-0.786
4,Cc1oncc1C(=O)Nc1ccc(C(F)(F)F)cc1,-2.62
5,CC1=NS(=O)(=O)c2cc(Cl)ccc2N1,-1.96
6,Nc1ncn([C@@H]2O[C@H](CO)[C@@H](O)[C@H]2O)c(=O)n1,-7.34
7,O=C(O)COCCN1CCN(C(c2ccccc2)c2ccc(Cl)cc2)CC1 (stereo unspecified),1.45
8,CCCC(CCC)C(=O)O,1.3
9,CCOC(=O)c1ncn2c1CN(C)C(=O)c1cc(F)ccc1-2,-2.47
10,Cc1[nH]c(=O)c(C#N)cc1-c1ccncc1,-2.85
11,CN(C)C(=O)C(CCN1CCC(O)(c2ccc(Cl)cc2)CC1)(c1ccccc1)c1ccccc1,-6.67
12,Nc1nnc(-c2cccc(Cl)c2Cl)c(N)n1,0.304
13,OCCN(CCO)c1nc(N2CCCCC2)c2nc(N(CCO)CCO)nc(N3CCCCC3)c2n1,-3.53
14,CC12CC3CC(C)(C1)CC(N)(C3)C2,-2.99
15,CCCCc1oc2ccccc2c1C(=O)c1cc(I)c(OCCN(CC)CC)c(I)c1,-1.55
16,Cn1cnc([N+](=O)[O-])c1Sc1ncnc2nc[nH]c12,-1.08
17,CNCCCN1c2ccccc2CCc2ccccc21,-1.95
18,Cc1cn[nH]c1,-1.52
19,CC(C(=O)O)c1cccc(C(=O)c2ccccc2)c1 (stereo unspecified),-1.11
20,Cc1c(OCC(F)(F)F)ccnc1CS(=O)c1nc2ccccc2[nH]1 (stereo unspecified),1.18
21,NC(=O)OCC(COC(N)=O)c1ccccc1,-3.55
22,O=C(c1ccccc1)c1ccc2n1CCC2C(=O)O (stereo unspecified),-0.837
23,N=c1nc(N2CCCCC2)cc(N)n1O,-3.66
